According to PubChem BioAssay AID435005 (Broad Institute, 2010):
The campaign covered roughly 300,000 compounds. About 2,400 (0.8%) were called active. For the sample, actives were picked, then their nearest neighbours and some compounds at random. A number with no mark means an inactive call.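 The calls were made as follows: active = Every replicate reaches about 75%, or at least half do and their mean reaches it too (limit read from the data); inconclusive = At least half of replicates reach the limit but their mean does not; inactive = Under half of replicates reach the limit.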

test: inhibitors of cytokine-induced beta cell apoptosis, primary screen, luminescence (AID 435005); details: INS-1E cytokine-induced death, ATP luminescence, 48 h; active compounds read high; percent of positive-control rescue, neutral wells zero; concentration not given here;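 also: 0% = cytokine-treated negative control wells and 100% = positive control rescue; higher means more ATP so stronger rescue from cytokine killing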

| SMILES | protection from apoptosis |
| --- | --- |
| Cc1cccc(-c2nc(Nc3ccc(O)cc3)c3ccccc3n2)c1 | -3.47% |
| O=C(N/N=C/c1ccc([N+](=O)[O-])o1)c1cn(-c2ccccc2)nc1-c1ccc(F)cc1 | -1.79% |
| COc1ccc(C(=O)O)cc1S(=O)(=O)NC1CCN(Cc2ccccc2)CC1 | -4.08% |
| CCc1sc(C(=O)N2CCN(CC(=O)Nc3cccc(F)c3)CC2)cc1C | -5.03% |
| COc1ccc(/C=N/Nc2nc3ccccc3c(=O)[nH]2)cc1 | 12% |
| CC(C)n1cnc2c(NCc3ccccc3)cc(OCC3CCN(C)CC3)cc21 | -8.55% |
| Cc1ccc2nc(-c3ccc(NC(=O)c4cccnc4)cc3)oc2c1 | 106% (active) |
| NC(=O)C1CCN(C(=O)c2ccc(F)c(S(=O)(=O)N3CCOCC3)c2)CC1 | 0.339% |
| Cc1ccc(C(=O)O)cc1NC(=O)c1ccc(Cn2nc(C)c(Cl)c2C)o1 | 1.11% |
| CCOC(=O)C1=C(CN2CCCCCC2)NC(=O)NC1c1cccc([N+](=O)[O-])c1 (stereo unspecified) | -5.34% |
| Cc1ccc(CC(=O)Nc2ccc(S(=O)(=O)N3CCOCC3)cc2)cc1C | 0.192% |
| CC1CCCCC1NC(=O)COc1ccc(C#N)cc1 (stereo unspecified) | 0.693% |
| Oc1ccc(Br)cc1/C=N/Nc1ccccn1 | 133% (active) |
| CCC(CO)Oc1cc(NCc2ccccc2)c2ncn(C3CCCC3)c2c1 (stereo unspecified) | -4.59% |
| NS(=O)(=O)c1ccc2nc(NC(=O)C3=COCCO3)sc2c1 | -1.35% |
| COc1ccccc1-c1nnc2n1N=C(c1ccc(OC(F)F)c(OCC3CC3)c1)CS2 | 14.1% |
| CC(C)NC(=O)Nc1cccc2c1O[C@H](CN(C)S(=O)(=O)c1cccs1)[C@@H](C)CN([C@H](C)CO)C2=O | -19% |
| Cc1ccc(S(=O)(=O)N2CCN(C)CC2)cc1 | 4.63% |
| Cn1c(=O)[nH]c(=O)c2c1nc(N1CCN(C(c3ccccc3)c3ccccc3)CC1)n2CCO | 99.9% (active) |

| SMILES | protection from apoptosis |
| --- | --- |
| CCOC(=O)c1cnc(-n2nc(C)cc2C)nc1NNc1cc(C)nc(-c2ccccc2)n1 | 84.8% (active) |
| CC(C)(C)OC(=O)C[C@H]1C/C=C\C[C@@H](CC(=O)N[C@H](CO)Cc2ccccc2)C(=O)NC[C@@H](c2ccccc2)OC1=O | 6.61% |
| O=[N+]([O-])/C=C/c1ccc2c(ccn2Cc2ccccc2)c1 | 102% (active) |
| COc1ccc(N(C(=O)c2cccnc2)S(=O)(=O)c2ccc(OC)c(OC)c2)cc1 | -3.31% |
| CCC(=O)OCCNc1nc(-c2ccccc2)nc2ccccc12 | 0.204% |
| CCCCCCc1ccc(O)cc1O | -5.91% |
| COc1cc(CC(=O)Nc2nc(-c3ccc(F)c(F)c3)cs2)cc(OC)c1OC | 92.9% (active) |
| O=C(Nc1cc(S(=O)(=O)N2CCCCC2)ccc1Cl)C1COc2ccccc2O1 (stereo unspecified) | 3.53% |
| Cc1ccc(S(=O)(=O)N2CCN(C(=O)Cn3c(=O)cnc4ccccc43)CC2)c(C)c1 | 3.1% |
| c1ccc2cc(CCCc3cc4ccccc4cn3)ncc2c1 | -10.4% |
| CSc1ncc(Sc2ccccc2)c(C(=O)O)n1 | -2.15% |
| CCN1CCN(C(c2cccnc2)c2cc(Cl)c3cccnc3c2O)CC1 (stereo unspecified) | 92.4% (active) |
| Cc1ccc(C(=O)Nc2ccc3c(c2)OCCO3)cc1S(=O)(=O)N1CCOCC1 | 10.2% |
| Cc1cc(NC(=O)COC(=O)/C=C/c2ccc(C)o2)no1 | -0.145% |
| CSc1ccc(NC(=O)/C=C/C(=O)O)cc1 | -4.41% |
| COc1cc(C(=O)NC2CCN(C)CC2)ccc1Nc1ncc2c(n1)N(C1CCC(O)CC1)CCC(=O)N2C (stereo unspecified) | -0.596% |
| CC(=O)NCC(=O)NC1CCCc2c1cnn2-c1ccccc1F (stereo unspecified) | -7.28% |
| COC(=O)c1ccccc1NC(=S)NC(=O)c1ccccc1F | 1.17% |
| Cc1ccc(NC(=O)C2CC2)cc1S(=O)(=O)N1CCOCC1 | -4.34% |

| SMILES | protection from apoptosis |
| --- | --- |
| N#Cc1ccc(Oc2cc(C(F)(F)F)nc(-c3ccccn3)n2)cc1 | -3.82% |
| COc1ccc(NC(=O)/C(Cl)=C(/Cl)S(=O)Cc2ccc(C)cc2)cn1 (stereo unspecified) | 106% (active) |
| C/C(=N\NC(=O)Cc1ccc(Cl)cc1)c1ccccn1 | 87.6% (active) |
| Clc1cccc(N=C2NN=C(c3ccc4c(c3)OCCO4)CS2)c1 | 83.6% (active) |
| Cc1noc(C)c1NC(=O)Nc1cccc2c1O[C@H](CN(C)S(=O)(=O)c1c(C)noc1C)[C@@H](C)CN([C@H](C)CO)C2=O | 1.37% |
| O=C(Nc1c2c(nc3ccccc13)CCCC2)c1ccccc1Br | -2.43% |
| CCOC(=O)c1cnc(-n2nc(C)cc2C)nc1Nc1cccc(C(C)=O)c1 | 8.92% |
| CC(OC(=O)c1ccc([N+](=O)[O-])cc1)C(=O)NCC1CCCCC1 (stereo unspecified) | -1.81% |
| COc1cc(SC)ccc1C(=O)NNC(=O)C1COc2ccccc2O1 (stereo unspecified) | -1.75% |
| COc1cc(OC)cc(-c2cc3ccc(F)cc3cn2)c1 | 3.7% |
| CCN(CC)c1ccc(/C=N/Nc2nc(C)cc(C)n2)c(O)c1 | 81.7% (active) |
| C=CC[C@H](CC(=O)NCCO)C(=O)N[C@@H](COC(=O)[C@@H](CC=C)Cc1ccc(F)cc1)Cc1c[nH]c2ccccc12 | 6.33% |
| Oc1cccc(/C=N/Nc2ccc(Cl)nn2)c1O | 107% (active) |
| Cc1ccc(OCC(=O)Nc2ccccc2C(=O)NC2CC2)cc1 | -2.93% |
| Cc1cc(NC(=O)CN2C(=O)NC(CC(C)C)C2=O)no1 (stereo unspecified) | -6.09% |
| CCn1nnc2cc(C(=O)Nc3ccc(C(=O)OC(C)C)cc3)ccc21 | 1.63% |
| COC(=O)[C@]1(Cc2ccccc2)N[C@H](CN(C)S(=O)(=O)c2ccc(OC(F)(F)F)cc2)[C@@H]2C(=O)N(Cc3ccccc3)C(=O)[C@@H]21 | 10.5% |
| C/C(=N\NC(=O)Cc1ccc(F)cc1)c1ccc(F)cc1 | -1.1% |
